# High-throughput results: PubChem BioAssay, Broad Institute
# Wnt act: Wnt/beta-catenin pathway activation. Wnt/beta-catenin reporter cell assay, activator, plate reader. activation, % at 9.35 µM. hit rate 1.2% among 300,000; in the data active = activation above about 30%, passing the limit was not always enough; inconclusive = no clear call, values can overlap the other calls;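 also: 0% = neutral control wells and 100% = positive control wells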
# C2C12 statin: suppressors of simvastatin-induced myotoxicity in C2C12 myotubes | ATP luminescence, 48 h; scaled: DMSO 0, geranylgeraniol control 100 | AID 602340 | rescue of ATP level, % at 7.49 µM | hit rate 0.78% among 330,000;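 active = mean ATP rescue above about 67%, or every replicate alone reaching that limit, limit read from the data, passing the limit was not always enough; inconclusive = no clear call, values can overlap the other calls; inactive = mean under the limit and some replicate under it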;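 also: myotubes were challenged with 10 µM simvastatin during compound exposure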
# MITF TRPM1 HTS: increases MITF-driven TRPM1 promoter luciferase signal; activation, % at 12.5 µM; hit rate 0.75% among 300,000; AID 588334; SK-MEL-5 TRPM1-promoter luciferase, 24 h; % of positive control, neutral wells = 0;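 active = mean activation of at least 80% with every replicate also reaching 80%; inconclusive = mean reaches 80% but some replicate falls short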;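 also: 0% = neutral control wells and 100% = parthenolide positive control wells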
# esBAF inh: blocks esBAF chromatin remodeling in mouse ES cells. Bmi1-luciferase knock-in reporter, 24 h; 100% = twice the neutral-well signal. reporter increase, % at 12.5 µM. hit rate 2% among 350,000; in the data active = activation above about 40%; inconclusive = no clear call, values can overlap the other calls;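 also: 0% = median of the plate's neutral control wells and 100% = double that signal; a rise in the Bmi1 reporter signal indicates esBAF inhibition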
# esBAF Ring1 qPCR: esBAF inhibition confirmed by Ring1 de-repression. mouse ESC E14, Ring1 mRNA RT-qPCR fold change. fold change at 33 µM. shares compounds with esBAF inh. 550 tested, under 10 active;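 active = Ring1 gene expression raised more than 2-fold over untreated cells in both replicates at either tested dose; inconclusive = only one replicate above 2-fold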;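 also: Ring1 transcript normalised to actin housekeeping signal by TaqMan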
# esBAF Fgf4 qPCR: represses Fgf4 in mouse ESCs, confirming esBAF inhibition; shares compounds with esBAF inh; mouse ESC E14, Fgf4 mRNA qPCR fold change; active compounds read low; Fgf4 expression fold change at 33 µM; hit rate 4% among 550; AID 743177;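 active = Fgf4 expression under 0.8 fold of control in both repeat measurements at one or both tested doses; inconclusive = under 0.8 fold in just a single repeat measurement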;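 also: Fgf4 transcript normalised to actin in duplex TaqMan qPCR; cells exposed to compound for 24 h before lysis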
# esBAF Bmi1 qPCR: de-represses Bmi1 in mouse ESCs, confirming esBAF inhibition; 550 tested, under 10 active; shares compounds with esBAF inh; fold change at 33 µM; mouse ESE14 ES cells, Bmi1 mRNA qPCR fold; active compounds read high;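 active = Bmi1 expression fold change above 6 at either tested concentration, seen in replicate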;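 also: higher fold means more Bmi1 de-repression and stronger esBAF inhibition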
# A549 tox SP: A549 cell cytotoxicity; shares compounds with esBAF inh; plate reader; cell viability change % (negative = cytotoxic), % at 25 µM, hits read low; 550 tested, under 10 active; AID 743188; call rule not given here
# HepG2 tox SP: cytotoxicity in HepG2 cells; shares compounds with esBAF inh; plate reader; active compounds read low; activity change, negative = inhibition, % at 25 µM; hit rate 4% among 550; AID 743189; in the data active = activity change below about -50%
# HEK293 cytotox SP: kills or reduces viability of HEK293 cells | hit rate 3% among 550 | HEK293 cytotoxicity, plate reader | shares compounds with esBAF inh | AID 743190 | activity change, negative = inhibition, % at 25 µM, hits read low; in the data active = activity change below about -38%, passing the limit was not always enough
# * = called active by the depositor; ? = inconclusive; · = not tested or not shown; ! = not confirmed by another sample. Compounds with a hit are over-represented: about 3% of the library has one in this group of screens.
SMILES,Wnt act,C2C12 statin,MITF TRPM1 HTS,esBAF inh,others
O=C1c2ccccc2-c2cccc3cccc1c23,16,-4,36,?,
CCCNC(=O)N1[C@@H]2c3ccc(-c4ccccc4OC)c(=O)n3C[C@H]1[C@H](CO)[C@H]2C(=O)O,·,-23,·,-7,
CC=Cc1ccc2n(c1=O)C[C@@H]1[C@@H](CO)[C@H](C(=O)OC)[C@H]2N1CC1CC1 (mixture of isomers),·,4,·,-5,
CCCN1[C@@H]2Cn3c(cccc3=O)[C@H]1[C@@H](C(=O)N(C)C)[C@@H]2CO,·,2,·,0,
O=C(Cc1cccnc1)N1CCCCN2[C@H](CO)[C@H](c3ccc(C#CC4(O)CCCC4)cc3)[C@H]2C1,·,8,·,5,
CN(c1ccc(O)cc1)c1ccc([N+](=O)[O-])c2nonc12,5,117*,·,-10,
O=C(NC1(C(F)(F)F)Oc2ccccc2O1)N1CCC2(CC1)OCCO2,·,101*,2,6,
O=C(Cc1ccccn1)N1CCCCN2[C@@H](CO)[C@@H](c3ccc(-c4ccccc4F)cc3)[C@@H]2C1,·,-13,·,2,
Cn1c(=O)oc(=O)c2ccccc21,-2,0,-8,-5,
CC12CN3CC(C)(CN(C1)C3c1cccnc1)C2=O (centres undefined),-2,123*,4,-1,
CC(C)NC(=O)N1[C@@H]2Cn3c(ccc(-c4cccc(C(=O)N(C)C)c4)c3=O)[C@H]1[C@@H](C(=O)O)[C@@H]2CO,·,-52,·,-1,
O=C(O)[C@H]1[C@H](CO)[C@H]2Cn3c(ccc(-c4ccncc4)c3=O)[C@@H]1N2C(=O)C1CC1,·,-9,·,-7,
O=[N+]([O-])c1ccccc1CNCCc1ccc(F)cc1,·,14,21,41*,
O=c1[nH]cnc2nc(-c3ccc(N(CCCl)CCCl)cc3)[nH]c12,10,-15,61,74*,esBAF Ring1 qPCR=1.1;esBAF Fgf4 qPCR=0.89;esBAF Bmi1 qPCR=2.4;A549 tox SP=-54*;HepG2 tox SP=8;HEK293 cytotox SP=-37*
O=C1c2ccccc2-c2cc3ccccc3cc21,46*,·,33,·,
CC/C(=N\Nc1ccccc1)c1c(O)[nH]c(=O)[nH]c1=O,4,15,·,-5,
Cc1cc(C(=O)N=Nc2c(O)n(C)c3ccccc23)c(C)o1,·,-20,87*,36,
COc1ccc(-n2c(/C=C3\C(=O)Nc4ccccc43)nc3ccccc3c2=O)cc1,-1,·,1,·,
C[C@]12CC[C@H]3[C@@H](CCC4=CC(=O)CC[C@@]43C)[C@@H]1CC[C@@H]2O,33*!,5,-25,5,
COc1ccc(C[C@H]2NC[C@H](O)[C@H]2OC(C)=O)cc1,-30,79*,-81,-66,
c1ccc(Nc2ccc3ccccc3c2)cc1,0,-11,95*,74*,esBAF Ring1 qPCR=1.1;esBAF Fgf4 qPCR=?;esBAF Bmi1 qPCR=1.5;A549 tox SP=-1;HepG2 tox SP=-6;HEK293 cytotox SP=-7
c1ccc2oc(-c3ccc4c(c3)CNCc3cnnn3-4)cc2c1,3,4,·,66*,
CN1C(=O)C(Cc2ccc(OCc3ccccc3)cc2)C(=O)N(C)C1=O,11,-4,71,27,
COc1ccc(C2=NCc3nnc(C)n3-c3ccc(Cl)cc32)cc1Cl,16,98*,1,-11,
COc1ccc(-c2ccc3n2Cc2cnnn2-c2ccccc2-3)cc1,3,8,20,82*,esBAF Ring1 qPCR=0.95;esBAF Fgf4 qPCR=1;esBAF Bmi1 qPCR=1.8;A549 tox SP=-4;HepG2 tox SP=-36;HEK293 cytotox SP=-13
SMILES,Wnt act,C2C12 statin,MITF TRPM1 HTS,esBAF inh,others
C=CCn1c(O)c(C(C)=NCCCO)c(=O)[nH]c1=O,·,108*,-6,-6,
c1cc2c(cc1N1CCCCC1)CNCc1cnnn1-2,-1,-16,·,-1,
O=C1CN=C(c2cc([N+](=O)[O-])ccc2Cl)c2cc([N+](=O)[O-])ccc2N1,47*,11,·,1,
O=C(Cc1ccncc1)N1CCCCN2[C@H](CO)[C@H](c3ccc(C#Cc4ccccc4F)cc3)[C@@H]2C1,·,-4,·,3,
N#Cc1cccc(-c2ccc([C@@H]3[C@@H](CO)N4CCCCN(C(=O)Cc5cccnc5)C[C@@H]34)cc2)c1,·,-44,·,4,
COC(=O)[C@@H]1[C@@H](CO)[C@@H]2Cn3c(cccc3=O)[C@@H]2N1CC1CC1,·,8,·,0,
CCC12CN3CC(CC)(CN(C1)C3c1cccnc1)C2=O (centres undefined),·,137*,5,-10,
C[C@H]1C[C@@H](C)C(=O)[C@@H]([C@H](O)CC2CC(=O)NC(=O)C2)C1,-3,171*,·,-68,
COc1ccc2c(c1)/C(=C/c1cnc[nH]1)C(=O)N2,13,34,-34,52*,
CCCC(=O)c1c(O)[nH]c(=O)[nH]c1=O,-4,97*,-5,-4,
O=C1Nc2ccccc2/C1=C/c1nc2ccccc2c(=O)n1-c1ccc(O)cc1,1,9,-13,13,
C=CCn1c(O)c(C(C)=NCCO)c(=O)[nH]c1=O,-15,9,-14,-3,
CC/C(=N\NC(N)=O)c1c(O)[nH]c(=O)[nH]c1=O,74*,·,-2,·,
CC=Cc1ccc2n(c1=O)C[C@H]1[C@H](CO)[C@@H](C(=O)OC)[C@@H]2N1S(=O)(=O)c1cccc(C)c1 (mixture of isomers),·,-24,·,-1,
O=C1Nc2ccccc2/C1=C/c1cnc[nH]1,4,199*,-17,17,
CCCN1[C@@H]2Cn3c(ccc(-c4ccc(F)cc4)c3=O)[C@H]1[C@@H](C(=O)OC)[C@@H]2CO,·,5,·,4,
COc1cc(CC2C(=O)N(C)C(=O)N(C)C2=O)ccc1OCc1ccccc1,28,1,43,46*,
c1ccc(CCc2ccc3n2Cc2cnnn2-c2ccccc2-3)cc1,-8,-21,3,-8,
CN1C(=O)C(=Cc2ccc(N3CCCCCC3)o2)C(=O)N(C)C1=S,-2,17,·,41*,
COc1ccc(CCNC2CCCCC2)cc1,-4,·,2,·,
COC(=O)[C@H]1[C@H](CO)[C@H]2Cn3c(ccc(C4=CCCCC4)c3=O)[C@@H]1N2CCc1ccccc1,·,-143,·,-1,
COC(=O)C1=C(c2ccc(OC)c(OC)c2)C[C@@H]2CC[C@H]1N2C(=O)NCCO,0,-5,-3,-8,
C=COCCn1c(C)c(C(C)=O)c2cc(O)ccc21,-1,113*,0,-8,
